14-3-3 Bad inh = disrupts binding of bovine 14-3-3 zeta to phospho-Bad peptide | P63103 | TR-FRET 14-3-3zeta/Dy647-pBad peptide displacement, 1 h | inhibition, % at 21.7 µM | 220,000 compounds, 0.71% hits;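 active means inhibition above about 70%, limit read from the data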;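 further: 0% = full 14-3-3 plus peptide FRET controls and 100% = background without 14-3-3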
Target sequence (P63103 whole entry, looked up): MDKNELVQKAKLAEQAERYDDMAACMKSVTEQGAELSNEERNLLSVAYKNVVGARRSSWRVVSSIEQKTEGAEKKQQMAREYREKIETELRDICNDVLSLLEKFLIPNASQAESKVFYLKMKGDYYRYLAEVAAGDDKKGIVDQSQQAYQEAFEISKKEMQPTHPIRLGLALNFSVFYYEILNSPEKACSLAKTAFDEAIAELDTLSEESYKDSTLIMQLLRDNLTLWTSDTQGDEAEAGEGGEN
bovine MsrA act = activators of bovine methionine sulfoxide reductase A; purified bovine MsrA, absorbance read-out; activation, % at 10.6 µM; 360,000 compounds, 0.3% hits; AID 602163; in the data active means activation above about 7.5%;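 further: 0% = vehicle and 100% = reference activator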
MsrA inh = inhibits bovine methionine sulfoxide reductase A; inhibition, % at 15.5 µM; purified bovine MsrA, absorbance read-out; 360,000 compounds, 0.75% hits;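 further: 0% = vehicle wells with enzyme and 100% = reference inhibitor wells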
pCIP destab = p/CIP protein destabilization; F442A p/CIP-EGFP cells, EGFP fluorescence, 16 h; 290,000 compounds, 0.01% hits; Q05BA5; decrease of EGFP signal, % at 10 µM; AID 1984;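 active means EGFP signal decrease of at least 30% at 10 µM or well 3 SD below plate mean, unless failing retest; inactive means the rest, including hits failing retest or dose response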
MsrA conf = confirmation of bovine MsrA inhibitors. purified bovine MsrA, absorbance read-out. 2,300 compounds, 41% hits. shares compounds with MsrA inh. inhibition, % at 15.5 µM;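 further: coupled to thioredoxin reductase with NADPH and selenocystamine and DMSO as substrate; 0% = vehicle only and 100% = full effect of reference inhibitor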
* = called active by the depositor; / = no result given. Rows were chosen to be rich in hits. Some 1.4% of all compounds tested hit in one or more screens of this group. Unless noted, no stated cut-off is given here; in the data, active means inhibition above about 4.5%; inactive means the rest.

SMILES	14-3-3 Bad inh	bovine MsrA act	MsrA inh	pCIP destab	MsrA conf
O=C(CCN1C(=O)S/C(=C/c2ccccc2)C1=O)Nc1ccc(C(=O)O)c(O)c1	/	-6	5.7*	-4	2
CC(=NNC(=O)CSCC(=O)NN=C(C)c1ccccc1)c1ccccc1	/	-1	-1	/	/
O=S1(=O)N=C(N/N=C/C=C/c2ccccc2)c2ccccc21	-1	-8	6.8*	-9	6.2*
CN1/C(=C/C(=O)C2CCC2)Sc2ccccc21	-14	-4	8.3*	-13	5.9*
Cc1cc([N+](=O)[O-])ccc1Nc1nc2ccccc2n2cnnc12	/	5	6.4*	-10	8.3*
O=C(Nc1ccc2oc(-c3ccncc3)nc2c1)c1cccs1	4	1	1	2	/
O=C(O)/C(=C\c1ccc(-c2ccc(F)cc2)o1)c1ccccc1	0	-10	4.7*	-18	3
CC(=O)N1C(C)(C)CC(=NOC(=O)c2ccc(C)cc2)CC1(C)C	-4	3	1	-7	/
COc1cccc(CNc2ncn[nH]2)c1OCc1ccc(F)cc1	-10	-4	2	-4	/
C=CCN=C1NC(c2cccc(C(F)(F)F)c2)C(C(=O)OC)=C(C)N1Cc1ccccc1C(F)(F)F (stereo not drawn)	/	/	-3	/	/
Cc1cc(C(=O)N/N=C/c2ccc[nH]2)no1	-4	-9	5	-1	/
NC(=S)n1[nH]c(-c2ccc([N+](=O)[O-])cc2)c(N=Nc2ccc(O)cc2)c1=O	42	-8	1	-6	/
COC(=O)/C=C1\OCc2cc(OC)c(OC)cc21	/	/	3	/	/
CSc1ccc(/C=C(/NC(=O)c2ccco2)C(=O)N2CCOCC2)cc1	/	0	5.0*	-27	1
O=C1NC(=S)N/C1=C/C=C/c1ccccc1	-5	-4	4.7*	10	3
O=C(c1ccccc1)N(Cc1ccccc1)c1ccccn1	8	-3	-2	-3	/
CC(C(=O)NC(C)(C)C)N1C(=O)c2cccc3cccc(c23)C1=O (stereo not drawn)	-6	-5	4.8*	-4	3
Cc1ccc(/C=N/NC(=O)c2ccccn2)s1	11	-3	4.9*	-7	5.2*
Nc1nc(COC(=O)C2CCN(C(=O)c3ccc(Cl)cc3)CC2)nc(Nc2ccccc2)n1	/	-2	0	/	/
COc1ccc(-c2[nH]ncc2C=O)cc1OC	2	-4	0	-6	/
CC12CN3CC(C)(CN(C1)C3c1ccc(Cl)cc1Cl)C2O (stereo not drawn)	/	1	0	3	/
COC(=O)C1=C(C)N(C)C(=NCc2ccc(C(F)(F)F)cc2)NC1c1ccc(Cl)cc1 (stereo not drawn)	/	/	-2	/	/
COC(=O)[C@]1(CC(C)C)NC=C(C(=O)c2ccccc2)[C@@H]1c1cccs1	/	/	1	/	/
C[C@@H](NC(=O)c1coc(=O)c(Br)c1)c1ccccc1	13	-3	4.8*	-20	4.8*
CN(C)c1ccc(/C=N/NC(=O)c2ccccc2Cl)cc1	0	-3	6.3*	6	5.0*
SMILES	14-3-3 Bad inh	bovine MsrA act	MsrA inh	pCIP destab	MsrA conf
O=C(CCCN1C(=O)S/C(=C\C=C\c2ccccc2)C1=O)Nc1ccc(O)cc1	/	-3	5	1	/
O=C(CN1CCCCCC1)Nc1ccc([N+](=O)[O-])cc1Br	/	-6	4.8*	-4	7.2*
COc1cc2c(cc1OC)C(Nn1cnnc1)=NC1(CCCC1)C2	-3	-2	0	-8	/
CN(C(=O)c1ccc(NC(=O)Cc2cccc(NC(=O)C3CCCN(C(=O)C4CCCCC4)C3)c2)cc1)C1CCCC1 (stereo not drawn)	/	-2	-1	/	/
Cc1cc(=O)[nH]c(N/N=C/c2ccc(Br)s2)n1	-9	-5	5.5*	-1	4
Oc1[nH]c2ccccc2c1C=NCC1CCCO1 (stereo not drawn)	-18	-8	6.0*	2	3
Cc1onc(-c2ccccc2)c1C(=O)N/N=C/c1ccc([N+](=O)[O-])c(O)c1	/	-3	1	-22	/
CC(C)n1cc(/C=N/Nc2ccc(C(=O)O)cc2)c2ccccc21	/	-2	5.5*	4	4
COC(=O)C1=C(C)N(Cc2cccc(C(F)(F)F)c2)C(=NCc2ccc3c(c2)OCO3)NC1c1cccc(F)c1 (stereo not drawn)	/	/	-3	/	/
Cc1cccc(NS(=O)(=O)c2ccc(C(=O)NCC(c3ccco3)N3CCCCC3)cc2)c1C (stereo not drawn)	/	1	-2	/	/
Cc1cc2n(c(=O)c1C#N)CCCN2c1ccccc1	-12	-14	6.1*	-8	4.5*
CN(C)c1ccc(/C=N/NC(=O)c2ccc(Cl)cc2)cc1	-2	-8	3	6	/
Cc1onc(-c2ccccc2)c1C(=O)N/N=C/c1ccc(O)c([N+](=O)[O-])c1	/	-7	5.5*	-21	4
COc1ccc(/C=N/Nc2nc3ccccc3o2)cc1O	-3	-9	3	5	/
CCCCc1n[nH]c2c1/C(=N/O)CC(C)(C)C2	-4	-2	0	-18	/
C=CCN(C(=O)C1=NN(C2CCS(=O)(=O)C2)C(=O)CC1)c1nc(-c2ccc([N+](=O)[O-])cc2)cs1 (stereo not drawn)	-1	-8	1	-5	/
COc1cc([N+](=O)[O-])ccc1NC(=S)NNC(=O)c1ccc2c(c1)OCO2	/	2	4.7*	2	3
CCN1/C(=C/C(C)=O)Sc2ccc(OC)cc21	-6	-4	5.5*	-21	4
O=C(CC(c1ccccc1)(c1ccccc1)c1ccccc1)N[C@@H](Cc1ccccc1)C(=O)O	0	2	0	-4	/
COc1cccc(Nc2nc3cc(OC)ccc3cc2C#N)c1	-2	-2	17*	13	13*
Cc1ccc(-c2ccc3c(c2)O[C@H](CN(C)Cc2cncnc2)[C@@H](C)CN([C@H](C)CO)S3(=O)=O)cc1	/	-4	0	/	/
CC(=O)N1c2ccccc2NC2=C(C(=O)CCC2)C1c1ccco1 (stereo not drawn)	-7	-17	4.9*	-6	3
CN(c1ccc(NC(=O)CCc2cn(Cc3ccc(Br)cc3)c3ccccc23)cc1)c1ccccn1	/	/	2	/	/
COc1ccc(-c2nc(C)c(C(C)=O)n2O)cc1[N+](=O)[O-]	-6	-4	4.8*	4	3
Cn1c(=O)c2c(ncn2Cc2ccc(O)c([N+](=O)[O-])c2)n(C)c1=O	/	/	0	/	/
SMILES	14-3-3 Bad inh	bovine MsrA act	MsrA inh	pCIP destab	MsrA conf
CCOc1cc(/C=N/NC(=O)c2ccc(NC(=O)C3CC3)cc2)ccc1O	/	-6	5.3*	-4	4
O=C(N[C@@H](Cc1cccnc1)C(=O)N1CCC[C@H]1C(=O)NCCc1ccccc1Cl)c1ccco1	/	/	0	/	/
COc1c(F)cccc1C1=CC(=O)C[C@H](c2ccc3c(c2)OCO3)C1	/	-1	7.1*	/	3
O=C(c1ccc2ncsc2c1)N1CCCCC1	/	-2	0	4	/
CCn1c2ccccc2c2cc(NC(C)=O)ccc21	26	-5	0	-6	/
CC(=O)CSc1ccc(-c2nc3ccccc3[nH]2)cn1	/	-5	2	-4	/
O=Cc1ccc(-c2ccc(C(=O)O)cc2)o1	4	-11	7.2*	-1	4
CCCc1nc(SCC(=O)O)c2sc(=S)n(-c3ccccc3)c2n1	/	-1	4.7*	-4	4.8*
CCOc1cc(/C=N/N=C/c2ccc(O)c(OCC)c2)ccc1O	/	-1	6.4*	1	4
